# Data reported in the supplement of paper PMC3334620.
# In all, about 33,000 sequences were measured (“E-score (-0.5 to 0.5)”: median about -0.054, highest 2% from about 0.35 on). Many of the other results were omitted from the sample, so the highest values are more common in it than they were.
# Target: T1, Stb5 (UniProt P38699)
# T1 sequence: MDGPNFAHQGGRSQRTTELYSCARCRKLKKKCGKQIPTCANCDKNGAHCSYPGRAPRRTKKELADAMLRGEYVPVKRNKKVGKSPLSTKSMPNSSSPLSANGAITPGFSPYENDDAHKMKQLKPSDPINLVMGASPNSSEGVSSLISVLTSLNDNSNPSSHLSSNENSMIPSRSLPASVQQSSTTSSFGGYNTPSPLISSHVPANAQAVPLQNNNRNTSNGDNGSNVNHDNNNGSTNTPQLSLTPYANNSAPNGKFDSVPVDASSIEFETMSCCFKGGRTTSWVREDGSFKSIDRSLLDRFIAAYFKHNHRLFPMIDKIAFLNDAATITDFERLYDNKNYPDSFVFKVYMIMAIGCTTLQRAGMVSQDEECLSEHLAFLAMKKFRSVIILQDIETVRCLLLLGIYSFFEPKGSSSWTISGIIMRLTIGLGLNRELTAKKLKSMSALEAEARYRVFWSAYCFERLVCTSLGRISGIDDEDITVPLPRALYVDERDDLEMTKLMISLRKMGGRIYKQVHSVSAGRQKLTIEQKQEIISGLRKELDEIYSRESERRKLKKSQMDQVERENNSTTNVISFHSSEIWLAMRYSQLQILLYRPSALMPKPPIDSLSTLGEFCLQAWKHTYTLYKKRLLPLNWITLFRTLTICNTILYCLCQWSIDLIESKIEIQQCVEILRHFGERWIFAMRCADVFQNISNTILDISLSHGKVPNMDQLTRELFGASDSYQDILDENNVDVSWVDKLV
# Experiment: PBM E-score (8-mer binding enrichment) (E-score (-0.5 to 0.5)); higher = stronger / more preferred TF binding
# Settings: protein concentration: 200 nM; construct: GST-full length
# Protocol: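 Universal 'all 10-mer' protein binding microarrays (Agilent AMADID 015681) probed with GST-tagged S. cerevisiae TFs (full-length or DBD) made by in vitro transcription/translation (PURExpress), about 100-200 nM. Bound TF was detected with fluorescent anti-GST. Each ungapped 8-mer (which stands for itself and its reverse complement) is scored by the PBM enrichment score (E-score), a modified Wilcoxon-Mann-Whitney statistic from -0.5 to +0.5, computed with the Universal PBM Analysis Suite. Scale: above 0.35 generally sequence-specific binding.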
row,Sequence,PBM E-score
1,AGCCGACG,0.232
2,CCGCTCCC,0.247
3,TCAGTTCA,-0.229
4,ACGCCTAG,-0.0889
5,GATCGGAA,0.133
6,AACCGCAA,0.12
7,CCATCGGG,0.262
8,AACGGACA,0.298
9,GTCCACGA,-0.134
10,ACCCCGCT,0.437
11,AGGTATCC,-0.211
12,ATCGGTCA,0.208
13,CGGGCCTA,0.437
14,ACCGCTAA,0.263
15,ACCACTGA,-0.202
16,GGTCGGCA,0.375
17,AGGGCCCT,-0.173
18,AGCGGAAC,0.295
19,GCCGCTAC,0.39
20,AAAAAGTC,0.175
21,CAAACACA,-0.126
22,ACCGCCGC,0.383
23,GCCAAGGA,-0.0748
24,GTGCACCA,-0.17
25,GCCACCGC,0.335

row,Sequence,PBM E-score
1,GACGCCGC,0.406
2,AATCCCGA,0.394
3,GTCGGTCA,0.259
4,GGAACTAA,0.373
5,CGTGCCGC,0.249
6,AATGCTGT,-0.0756
7,GGTCGGAC,0.369
8,GACCGCAA,0.248
9,GCTGGAAA,-0.0514
10,AAATGGAT,-0.168
11,ATCGGCAC,0.339
12,CAGGCCCG,0.109
13,AAGATACG,-0.0742
14,CTTTAGCA,0.133
15,CTACCGCC,0.305
16,GCACCGCA,0.361
17,ACGCCGAT,0.35
18,CAGCTGTC,-0.31
19,CGTTCGGA,0.243
20,CATCTCCG,0.276
21,CTGGACTA,-0.143
22,ACACCGAG,0.369
23,AGGGGCTA,-0.0747
24,CGCCGCGA,0.289
25,CGGAAATC,0.0555

row,Sequence,PBM E-score
1,AAGTAGGT,0.00443
2,CAGCGGGC,0.224
3,ACGGGGTC,0.362
4,CGTGTTAC,-0.0374
5,CACACCGC,0.394
6,TAGCGGCA,0.372
7,CTCTACCC,-0.316
8,GAATAAGA,0.0303
9,AGCGATGA,0.0899
10,TCGTGGAA,0.00034
11,CGGACACA,0.356
12,AATCGGTG,0.405
13,ATATCCCC,0.395
14,CCCTCTTA,-0.167
15,AACCGACC,0.244
16,AGCCGCTG,0.14
17,CACGTCAG,-0.163
18,ATACCGAC,0.398
19,AACGGGGA,0.288
20,AGACCGAG,0.177
21,CTTTTTAC,0.145
22,CAGCGCCG,0.299
23,CCGCCCCG,0.409
24,TAGCTTCA,-0.214
25,CTAGCGTC,0.0861

row,Sequence,PBM E-score
1,AAGACCTC,-0.0749
2,CAGGCCGG,0.11
3,CGCATCTC,-0.00684
4,ACCTCCGT,0.302
5,GATGGGTA,-0.205
6,ATGTCCGG,0.415
7,AATGCCCG,0.362
8,CTCGGCAC,0.187
9,AAGGCCGT,0.421
10,AGAGTCCC,0.0723
11,TGCCTCCA,-0.237
12,CAGATCGG,0.29
13,AATGCCCC,0.128
14,TGCGGTAA,0.278
15,CAATGGCC,0.0847
16,ATTCCGAC,0.254
17,AATCCCGG,0.352
18,CGGTAACC,0.165
19,AAGATCGC,-0.0115
20,ATCCCCCG,0.292
21,AGAGTGAT,-0.258
22,CACCGGGC,0.375
23,ATAACGCG,0.0524
24,GGGGGTCA,-0.125
25,ACCCGCCC,0.276

row,Sequence,PBM E-score
1,GTCCCATA,-0.0984
2,AAACTCCG,0.463
3,ATCCCGAC,0.39
4,ACACCGAA,0.386
5,AACCGTTA,-0.101
6,ACCGGACC,0.354
7,AGGGAATA,0.0674
8,AACGCCAT,-0.106
9,TAATACTA,-0.0352
10,GCTCTGAA,-0.166
11,CAAGACCG,0.312
12,ATCCGGAC,0.258
13,AACGGAGA,0.247
14,CAAGTCCG,0.356
15,ACGGGAAC,0.205
16,CCCGGGTA,0.101
17,CAGTCCGG,0.189
18,ACGTCGTC,-0.0716
19,GACGGTGA,0.325
20,AGACCAGA,-0.27
21,CGGGTTAA,0.221
22,TGGTGACA,0.0421
23,AGGCGCGA,-0.00867
24,ATGAGCTC,-0.262
25,CGCGGTTA,0.37

row,Sequence,PBM E-score
1,ACTCCGCA,0.259
2,ATAAGGGC,0.0814
3,ATACACCG,0.402
4,CACGGACC,0.241
5,GCACCGGA,0.338
6,ATGCTAAC,-0.0894
7,GGGGCATA,0.083
8,CAGCGTAA,-0.168
9,ACCAGTGA,-0.215
10,ACCCTAGG,-0.165
11,CGGCATGC,0.273
12,AGGCCCGA,0.314
13,ATAATGCG,0.0614
14,ACCGGCGG,0.403
15,ACGGCGAT,0.362
16,CACACATC,-0.15
17,CTAACGCC,0.316
18,AGGCCGCC,0.324
19,CGCGCCGC,0.325
20,CCGTCGGA,0.37
21,GAGCTCGA,-0.257
22,CAATAGCC,0.0314
23,GCAGACGC,-0.0745
24,CTGGTGCC,0.0505
25,ATCCTTTC,-0.195

row,Sequence,PBM E-score
1,CAACACCA,-0.1
2,CGGTCGTA,0.381
3,CGTCGTAC,0.0941
4,TAGGACAA,-0.287
5,ACGGTGTA,0.348
6,AACCGCTC,0.119
7,CACCAACG,0.0702
8,ACCGCTCT,0.226
9,CTCTAGAC,-0.146
10,AAGTCCAT,0.0307
11,AGCGGTGA,0.387
12,CGGCAATA,0.454
13,ACGGAGCC,0.263
14,ATACCAGA,-0.177
15,CATCGGGG,0.313
16,AAGCCCAT,-0.0309
17,CCCCGCAC,0.236
18,CGCCGTTC,0.306
19,ATCGGTGA,0.366
20,ACTCCGTG,0.352
21,CTCTCCGA,0.00777
22,AGGACCGA,0.33
23,GGCATTCA,0.0519
24,GATGCCGC,0.349
